D1 ag – agonists of human D1 dopamine receptor; HEK293 T-REx D1 cells, calcium flux, agonist mode; 1% of 360,000 active; activation, % at 2 µM
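Inducible HEK293 T-REx D1 cells, force-coupled to calcium signalling, were plated at 4000 cells/well with tetracycline and held overnight at 30 C. After no-wash calcium dye loading, compound-evoked calcium rise over 180 s flagged agonists.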
D1 antag – antagonists of human D1 dopamine receptor; P21728; HEK293 TREx D1 cells, calcium flux, dopamine EC80; stronger effect = lower value; activity change, negative = inhibition, % at 10 µM; 3.2% of 360,000 active; AID 504652; in the data active = activity change below about -30%
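Allosteric or orthosteric antagonism assessed as attenuation of the calcium response to EC80 dopamine, added 180 s after compound, in induced HEK293 Trex D1 cells loaded with no-wash calcium dye.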
TRHR agonist – agonists of human TRH receptor. P34981. TRHR cells, calcium flux fluo-8, FDSS agonist mode. activation, % at 2 µM. 0.18% of 360,000 active. AID 493084
Target sequence (P34981 whole entry, looked up): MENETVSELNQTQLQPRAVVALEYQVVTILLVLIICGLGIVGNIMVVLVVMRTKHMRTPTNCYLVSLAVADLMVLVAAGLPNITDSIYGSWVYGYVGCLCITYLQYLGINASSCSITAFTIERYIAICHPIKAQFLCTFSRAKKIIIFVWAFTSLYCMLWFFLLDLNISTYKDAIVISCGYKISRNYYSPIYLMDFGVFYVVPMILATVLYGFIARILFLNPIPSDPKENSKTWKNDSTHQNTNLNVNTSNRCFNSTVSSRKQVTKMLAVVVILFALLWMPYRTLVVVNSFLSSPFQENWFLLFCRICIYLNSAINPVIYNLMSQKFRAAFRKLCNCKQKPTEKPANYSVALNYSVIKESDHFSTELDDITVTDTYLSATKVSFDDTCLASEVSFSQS
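TRHR-expressing cells loaded with fluo-8 calcium dye; 23 nL library compound pin-transferred, kinetic FDSS fluorescence (Ex 480/Em 530) recorded about 180 s for agonist-induced calcium release, before a 10 nM TRH EC20 addition for potentiator mode.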
TRHR PAM – allosterically enhances the human TRH receptor | enhancement, % at 2 µM | TRHR cells, fluo-8 calcium fluorescence, EC20 TRH enhancement | 0.66% of 360,000 active | P34981; in the data active = enhancement above about 30%
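Enhancer read-out: after compound pinning and an initial kinetic agonist-mode read, an EC20 of TRH (10 nM final) was injected and fluo-8 calcium signal (Ex 480/Em 530) followed at 1 s/cycle for 100 cycles in TRHR-expressing cells.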
D1 PAM – human D1 dopamine receptor positive modulation; P21728; potentiation, % at 10 µM; 0.036% of 360,000 active; HEK293 TREx D1 cells, calcium flux, dopamine EC20 potentiation; in the data active = potentiation above about 30%
A number is an active result; - = inactive; . = no result given; ! = repeats disagree. Hits are enriched below; roughly 4.7% of the tested compounds scored in any of these assays. Rule as the data show it, unless noted: active = activation above about 30%; inactive = the rest.

SMILES | D1 ag | D1 antag | TRHR agonist | TRHR PAM | D1 PAM
CCOC(=O)c1c(NC(=O)CSc2nnc(-c3cccnc3)o2)sc(C(C)=O)c1C | - | -35 | - | - | -
COc1ccc(NS(=O)(=O)c2ccc3c(c2)CCCN3C(=O)C2CCC2)cc1OC | - | -42 | - | - | -
Cc1ccc(NS(=O)(=O)c2ccc3c(c2)[C@H]2C=CC[C@H]2[C@@H](c2ccc(F)cc2)N3)cc1C | - | - | - | - | -
CCOC(=O)CN1C(=O)S/C(=C/c2ccc(N3CCCCC3)o2)C1=O | 55 | - | - | - | -
CC1(C)CC(=O)c2c(Cc3ccccc3)noc2C1 | - | - | - | 32 | -
COc1ccc(Cn2ccnc2SCC(=O)Nc2ccccc2F)cc1 | - | -31 | - | - | -
COc1ccc(C(=O)C[n+]2cccc(Br)c2)cc1 | - | - | - | - | -
Cc1ccccc1Nc1cc(C(=O)NC2CCC(C)CC2)c2ccccc2n1 (configuration not stated) | - | - | - | - | -
CS(=O)(=O)N1CCCC(C(=O)Nc2ccccc2)C1 (configuration not stated) | - | - | - | 31.6 | -
Cc1cccc(N(C(=O)c2csnn2)C(C(=O)NC2CCCC2)c2ccncc2)c1 (configuration not stated) | - | - | - | - | -
O=C(NCC1(N2CCCCC2)CCCCC1)c1cccc(S(=O)(=O)Nc2ccc(F)cc2)c1 | - | -38 | - | - | -
Cc1ccc(-c2cc3ncc4c(n3n2)-c2cc(Cl)ccc2OC4)cc1 | - | - | - | - | -
COc1ccc(C(=O)NC2CC2)cc1OC1CCN(Cc2cc(C)c(C)cc2C)CC1 | - | -86 | - | - | -
CC1(c2ccccc2)CC(C)(C)N(C(=O)c2cccc(Cl)c2)c2ccccc21 (configuration not stated) | - | - | - | - | -
COc1ccc(C(=O)/C=C/c2ccccc2)c(OC)c1 | - | - | - | - | -
C=CCn1c(SCC(=O)Nc2ccc(OC)cc2)nnc1-c1cnccn1 | - | - | - | - | 32.2
Cc1c(CNC2CCC(C)CC2)c(C(=O)O)c(C)n1Cc1ccccc1F (configuration not stated) | - | -49 | - | - | -
COc1ccccc1NC(=O)C(OC(=O)CNC(=O)c1ccccc1)c1ccccc1 (configuration not stated) | - | - | - | - | -
CC(NC(=O)C1CCCN(S(=O)(=O)c2cccs2)C1)c1ccccc1 (configuration not stated) | 30.4 | - | - | - | -
CCC(C)(C)c1ccc(OCCCC[n+]2ccccc2)c(C(C)(C)CC)c1 | 166 | - | - | - | -
Cc1ccn2c(Nc3c(C)cccc3C)c(-c3ccsc3)nc2c1 | - | - | - | - | -
CCc1ccc2oc(C(=O)N3CCN(c4ccc(OC)cc4)CC3)cc(=O)c2c1 | - | -41 | - | - | -
COc1ccc(C2CC(=O)N(Cc3cccc(C)c3)c3c2c(C)nn3-c2nc(C)cc(C)n2)c(OC)c1 (configuration not stated) | - | - | - | - | -
CCCOc1ccccc1N/C(=N/c1nc(C)cc(C)n1)NC(=O)COc1ccc(OC)cc1 | - | - | - | - | -
CCOc1ccc(NC(=O)C2=NN(c3ccccc3)C(=O)CC2)cc1S(=O)(=O)N1CCCCC1 | - | -35 | - | - | -
SMILES | D1 ag | D1 antag | TRHR agonist | TRHR PAM | D1 PAM
Cc1ccc([N+](=O)[O-])cc1NC(=O)Nc1onc(C)c1C | - | -36 | - | - | -
COc1ccc(-c2cc(OC(=O)c3cccc(Cl)c3)c3c(C)oc(C)c3c(=O)c2)cc1 | - | - | - | - | -
CC1CCCCN1Cc1c(O)ccc2c(=O)c(-c3nc4ccccc4s3)coc12 (configuration not stated) | - | - | - | 31.6 | -
Cc1ccc(CCNC(=O)c2nn(C)c3c2CSc2ccccc2-3)cc1 | - | - | - | - | -
O=C(c1cc2ccccc2oc1=O)N1CCCC1 | - | - | - | - | -
Cc1ccc(C)c(S(=O)(=O)c2nnn3c2nc(Nc2ccc(F)c(Cl)c2)c2sccc23)c1 | - | - | - | - | -
O=C(CSc1n[nH]c(=O)n1C1CC1)c1ccc2c(c1)OCCO2 | - | - | - | - | -
COc1ccc(OC)c(NC(=O)Nc2cccc(OCc3cc(=O)n4cc(C)ccc4n3)c2)c1 | - | - | - | - | -
Cc1ccc(CCNC(=O)c2cc(-c3ccccc3)n[nH]2)cc1 | - | - | - | - | -
Cc1nc2c(-c3ccc(F)cc3)c(C)nn2c(C)c1CCC(=O)NCc1ccc(F)cc1 | - | - | - | - | -
Cc1ccc(C2CC(c3cccs3)=NN2S(=O)(=O)c2ccc(C)cc2)cc1 (configuration not stated) | - | -33.0 | - | - | -
CCOC(=O)c1oc2ccc(S(=O)(=O)n3nc(-c4ccccc4)cc3N)cc2c1C | - | -34 | - | - | -
COCCNC(=O)Cn1c(=O)c2cccn2c2ccc(F)cc21 | - | - | - | - | -
NNc1nc(Nc2ccccc2)nc(Nc2ccccc2)n1 | - | -30 | - | - | -
Cc1nn(C)c(Cl)c1CN1CCCC(C(=O)Nc2cccc(-n3cccn3)c2)C1 (configuration not stated) | - | -35 | - | - | -
CCOC(=O)C1(CC2CC2)CCN(S(=O)(=O)/C=C/c2ccccc2)CC1 | - | -80 | - | - | -
Cc1ccc(C(=O)c2ccccc2C(=O)O)s1 | - | - | - | - | -
CCOc1c(CC2C(=O)Nc3ccc(Br)cc32)cccc1OC (configuration not stated) | 69 | -41 | - | - | -
CCCCNC(=O)CSC1=Nc2ccccc2C2=NC(CCC(=O)NCc3ccccc3OC)C(=O)N12 (configuration not stated) | - | - | - | - | -
Cc1cc(C)cc(OCC(=O)OCC(=O)c2cc(C)n(C3CC3)c2C)c1 | - | -30 | - | - | -
COc1ccc(S(=O)(=O)Nc2cc(Cl)ccc2-n2cncn2)cc1 | - | -61.5 | - | - | -
COc1cc(C)nc(NS(=O)(=O)c2ccccc2)n1 | - | -37 | - | - | -
CCCCn1c(N)c(Br)c(=O)[nH]c1=O | - | - | - | - | -
CCCn1c(=O)c(C(=O)NNC(=O)c2ccccc2Cl)c(O)c2ccccc21 | - | - | 30 | - | -
Cc1ccc(NC(=O)CSCC(=O)Nc2ccc(N3CCOCC3)c(Cl)c2)cc1 | - | -34 | - | - | -
Cc1ccc(Cn2nnc(C(=O)Nc3cc(C)ccc3C)c2N)cc1 | 40.3 | - | - | - | -
CS(=O)(=O)c1sc(C#N)c2c1C(=O)CC(c1ccccc1)C2 (configuration not stated) | - | -71.7 | - | - | -
Cc1cccc[n+]1CC(=O)N1c2ccccc2Sc2ccccc21 | - | - | - | 31.3 | -
Cc1cccc(C)c1NC(=O)CCC(=O)N1Cc2ccccc2Oc2ncccc21 | - | - | - | - | -
COc1ccc(-c2nc(C)c(CCNC(=O)C(=O)Nc3cc(C)cc(C)c3)s2)cc1OC | - | - | - | - | -

Compound activity as filed in PubChem BioAssay.
